Source: the supplement of paper PMC8285479
Structures can show the parent of a compound that is named as a salt. ± gives the standard deviation of the averaged measurements. The full ranking holds about 1,900 compounds; the median of “normalised cell viability (NPI; 0 = phenylarsine oxide control, 1 = DMSO control)” is about 1, and the lowest 2% start at about 0.039. This is one part of a sample in which the lowest values are shown more often than they occur.

Test system: NCI-H1944
Experiment: normalised cell viability (NPI; 0 = phenylarsine oxide control, 1 = DMSO control) (fraction of DMSO control); NCI-H1944 is a non-small cell lung cancer line; higher = more viable cells (less compound toxicity)
Settings: 6 days
[1] = glucocorticoid arm: hydrocortisone 2.75 uM co-treatment, compound 1 µM
[2] = glucocorticoid arm: hydrocortisone 2.75 uM co-treatment, compound 5 µM
[3] = glucocorticoid arm: hydrocortisone 2.75 uM pre-treated 2 days and continued, compound 1 µM
[4] = glucocorticoid arm: hydrocortisone 2.75 uM pre-treated 2 days and continued, compound 5 µM
[5] = glucocorticoid arm: vehicle, compound 1 µM
[6] = glucocorticoid arm: vehicle, compound 5 µM
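Note: CTB read-out in 384-well plates, triplicate wells, NPI normalised per plate against 1 µM phenylarsine oxide (0) and 0.1% DMSO (1) controls.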

Row | Structure (SMILES) | normalised cell viability [1] | normalised cell viability [2] | normalised cell viability [3] | normalised cell viability [4] | normalised cell viability [5] | normalised cell viability [6]
1 | COc1cc(C(O)CN)ccc1O (racemic) [(±)-Normetanephrine hydrochloride] | 0.9973 ± 0.0025 | 1.01 ± 0.021 | 1.01 ± 0.01 | 0.867 ± 0.27 | 0.9953 ± 0.0045 | 1 ± 0.016
2 | C[C@H]1OC[C@@H](C[N+](C)(C)C)O1 [(+)-cis-Dioxolane] | 1.017 ± 0.0058 | 1.02 ± 0.01 | 1 ± 0.018 | 1.04 ± 0.081 | 1.01 ± 0.01 | 1.006 ± 0.0063
3 | COc1ccc2c3c1O[C@H]1C(=O)CC[C@@]4(O)C(C2)N(CC2CC2)CCC314 (some centres undefined) [3-Methoxynaltrexone hydrochloride] | 0.9917 ± 0.0068 | 0.99 ± 0.018 | 0.985 ± 0.013 | 1.02 ± 0.07 | 0.9977 ± 0.0025 | 0.998 ± 0.013
4 | c1ccc(C2(c3ccccc3)CC2C2=NCCN2)cc1 (centres undefined) [Cibenzoline succinate] | 0.992 ± 0.013 | 0.994 ± 0.027 | 1.003 ± 0.0058 | 1.02 ± 0.078 | 1.007 ± 0.0058 | 1.01 ± 0.01
5 | CN1CCCCC1Cn1cc(C(=O)c2cc([N+](=O)[O-])ccc2I)c2ccccc21 (centres undefined) | 1.02 ± 0.015 | 0.99 ± 0.026 | 1.04 ± 0.01 | 1.01 ± 0.029 | 1.013 ± 0.0058 | 1.001 ± 0.0081
6 | CCCN1CC[C@@H]2c3cc(O)ccc3CC[C@@H]21 (racemic) [cis(+/-)-8-OH-PBZI hydrobromide] | 0.993 ± 0.011 | 0.975 ± 0.021 | 1.01 | 1.02 ± 0.092 | 0.9937 ± 0.0071 | 1.007 ± 0.0058
7 | C[C@H]1CNCCc2ccc(Cl)cc21 [Lorcaserin HCl] | 1.003 ± 0.0064 | 1.02 ± 0.029 | 1 ± 0.019 | 1.02 ± 0.029 | 1.003 ± 0.0061 | 0.998 ± 0.0035
8 | N[C@@H](Cn1ccc(=O)[nH]c1=O)C(=O)O [S(-)-Willardiine] | 1.007 ± 0.0058 | 1.023 ± 0.0058 | 0.847 ± 0.28 | 1.02 ± 0.015 | 1.002 ± 0.007 | 1.007 ± 0.0058
9 | c1ccc2c(c1)[I+]c1ccccc1-2 [Diphenyleneiodonium chloride] | 0.45 ± 0.015 | 0.0556 ± 0.0019 | 0.649 ± 0.014 | 0.0883 ± 0.044 | 0.232 ± 0.015 | 0.00555 ± 0.0077
10 | CN1CC[C@]2(CCN3CCc4c(oc5ccccc45)[C@@H]3C2)N(C)C1=O | 1.003 ± 0.0058 | 0.974 ± 0.015 | 1.01 | 0.889 ± 0.24 | 1.013 ± 0.0058 | 1.02 ± 0.015
11 | CCN(CC)C(=O)N[C@H]1C[C@@H]2c3cccc4[nH]cc(c34)C[C@H]2N(C)C1 [S(+)-Terguride] | 0.989 ± 0.011 | 1.01 ± 0.02 | 0.79 ± 0.37 | 0.996 ± 0.016 | 0.9953 ± 0.0015 | 0.993 ± 0.0056
12 | Cc1c(C(=O)c2cccc3ccccc23)c2cccc3c2n1[C@H](CN1CCOCC1)CO3 [( R)-(+)-WIN 55,212-2 mesylate] | 1.004 ± 0.01 | 0.0209 ± 0.0039 | 1.01 ± 0.029 | 0.016 ± 0.002 | 1.013 ± 0.0058 | 0.00693 ± 0.00096
13 | CCCn1c(C)c(C(=O)c2cccc3ccccc23)c2ccccc21 | 1.001 ± 0.0083 | 1.03 ± 0.023 | 1.007 ± 0.0058 | 1.06 ± 0.09 | 0.9977 ± 0.004 | 1.01 ± 0.023
14 | CCC(=O)CCCCC[C@@H]1NC(=O)[C@H]2CCCCN2C(=O)[C@H]([C@@H](C)CC)NC(=O)[C@H](Cc2cn(OC)c3ccccc23)NC1=O [Apicidin] | 0.387 ± 0.16 | 0.954 ± 0.041 | 0.644 ± 0.15 | 0.983 ± 0.03 | 0.0476 ± 0.028 | 0.96 ± 0.022
